Hits are enriched below; roughly 3.4% of the tested compounds scored in any of these assays.
KLK7 zymogen act – proKLK7 (human) activation, primary screen. purified proKLK7, EDANS-DABCYL substrate fluorescence; 100% is mature enzyme control, 0% vehicle. activation, % at 7 µM. 370,000 compounds, 0.9% hits;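 active = activation above the mean of all tested compounds plus 3 SD, computed per campaign excluding outliers beyond control limits, cut at about 13% in these data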
sPLA2-III inh – Blocks human group III sPLA2 activity; QFRET BODIPY PC-A2 liposome hydrolysis, fluorescence; Q9NZ20; 370,000 compounds, 0.56% hits; inhibition, % at 12.2 µM; AID 743126;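 active = inhibition above mean plus 3 SD of compounds lying within the high and low control bounds, cut at about 19% in these data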
NRP1-CendR mod – alters CendR peptide binding to human NRP-1 | FAM-RPARPAR peptide binding to NRP-1, fluorescence polarization | inhibition, % at 25 µM | 360,000 compounds, 0.85% hits | AID 602438;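 active = inhibition or corrected inhibition above about 18%, plus a signal ratio from 0.5 to 1.5, limit read from the data, passing the limit was not always enough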
Target sequence (O14786 whole entry, looked up): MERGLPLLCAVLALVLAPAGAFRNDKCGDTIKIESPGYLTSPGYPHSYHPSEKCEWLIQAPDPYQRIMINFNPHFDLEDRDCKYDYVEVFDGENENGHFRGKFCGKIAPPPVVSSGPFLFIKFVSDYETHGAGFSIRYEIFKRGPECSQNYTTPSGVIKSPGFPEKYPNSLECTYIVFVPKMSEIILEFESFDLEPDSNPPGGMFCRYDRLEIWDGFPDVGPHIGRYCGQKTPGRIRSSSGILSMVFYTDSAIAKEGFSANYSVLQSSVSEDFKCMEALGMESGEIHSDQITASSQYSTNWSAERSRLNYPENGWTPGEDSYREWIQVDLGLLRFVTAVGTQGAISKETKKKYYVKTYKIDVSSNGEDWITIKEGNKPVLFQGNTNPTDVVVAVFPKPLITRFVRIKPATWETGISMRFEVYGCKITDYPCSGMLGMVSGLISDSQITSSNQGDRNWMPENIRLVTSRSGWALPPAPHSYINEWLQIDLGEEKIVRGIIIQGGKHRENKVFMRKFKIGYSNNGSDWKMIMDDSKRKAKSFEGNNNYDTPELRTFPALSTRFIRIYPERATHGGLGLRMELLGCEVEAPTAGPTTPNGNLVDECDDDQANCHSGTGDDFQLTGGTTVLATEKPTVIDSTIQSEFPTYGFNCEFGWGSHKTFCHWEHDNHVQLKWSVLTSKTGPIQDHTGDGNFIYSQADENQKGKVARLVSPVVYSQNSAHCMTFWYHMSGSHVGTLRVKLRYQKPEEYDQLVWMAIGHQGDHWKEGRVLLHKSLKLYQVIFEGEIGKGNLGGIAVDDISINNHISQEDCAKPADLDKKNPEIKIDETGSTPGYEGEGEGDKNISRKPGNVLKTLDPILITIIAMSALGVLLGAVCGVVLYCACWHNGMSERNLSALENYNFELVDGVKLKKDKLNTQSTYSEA
ADAM17 inh – inhibitors of human ADAM17 | 370,000 compounds, 0.83% hits | recombinant ADAM17, EDANS/DABCYL FRET peptide cleavage | AID 720648 | inhibition, % at 6.95 µM;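 active = inhibition above the mean of compounds lying between control limits plus 3 SD, set per campaign, cut at about 8.5% in these data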
ADAM10 inh – inhibits human ADAM10 | 370,000 compounds, 0.62% hits | O14672 | recombinant ADAM10, EDANS/DABCYL FRET peptide cleavage, 3 h | inhibition, % at 7 µM;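 active = inhibition above a per-campaign cutoff equal to the mean of compounds falling between control-based bounds plus 3 SD, cut at about 20% in these data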
Hits are given with their value; - = inactive; . = no result shown.

SMILES	KLK7 zymogen act	sPLA2-III inh	NRP1-CendR mod	ADAM17 inh	ADAM10 inh
COC(=O)C1=C(C)N(Cc2ccc(C(F)(F)F)cc2)C(=NCc2ccc(C(F)(F)F)cc2)NC1c1ccc(F)cc1 (stereo unspecified)	-	-	.	-	-
COc1ccc(N/N=C(\C#N)C(N)=O)cc1	-	-	-	-	-
COc1ccc(CCC(=O)Nc2cc(Cl)ccc2OC)cc1	-	-	-	-	-
CCc1ccc(OC(=O)CN2C(=O)c3ccccc3C2=O)cc1	-	-	26	-	-
Cc1cccc(Cn2c(-c3ccc[nH]c3=O)nc3ccccc32)c1	-	-	-	-	-
Cc1cccc(NCc2ccccc2O)c1C	-	-	41.6	-	-
CC(C)c1ccc(NCCC(=O)c2cccs2)cc1	-	27.4	-	-	-
COCCNc1c2c(nc3c(-c4ccccc4)c(C)nn13)CCC2	-	-	27.6	-	-
CCCCN1CC[C@H]2C=CC[C@@H](C(=O)NCc3ccc(OC)cc3)[C@H]2C1=O	-	-	21	-	-
CC(=O)N1CCc2nc3ccccc3cc21	-	-	-	-	-
CC(C)(C)NC(=O)C(c1ccc(O)cc1)N(C(=O)CCC(=O)Nc1nccs1)c1cccc(F)c1 (stereo unspecified)	-	-	-	-	-
O=C(NCc1cccs1)C1CCN(S(=O)(=O)c2cccc3ccccc23)CC1	-	-	.	-	-
NC(c1csc(NC(=O)Nc2cccc(Cl)c2)n1)c1ccccc1Cl (stereo unspecified)	-	-	-	-	-
CCCCN1CC[C@H]2C=CC[C@@H](C(=O)Nc3ccc(Cl)cc3Cl)[C@H]2C1=O	-	-	34	-	-
CCOC(=O)c1c(NC(=O)COc2ccccc2C#N)sc2c1CC(C)(C)NC2(C)C	-	-	22	-	-
COc1ccc(/C=C2\SC(=O)N(CCNC(=O)Cn3[nH]c(=O)c4ccccc4c3=O)C2=O)cc1	-	-	29	-	-
CC1(C)S[C@@H]2C(C(=O)OCc3ccccc3)NC(=O)N2C1C(=O)OCc1ccccc1 (stereo partly specified)	-	-	34	-	-
COC(=O)C1CN(Cc2cn(CCC3OCCO3)nn2)CCS(=O)(=O)N1Cc1ccccc1 (stereo unspecified)	-	-	.	-	-
CC(=O)CC[C@H]1CC[C@]2(CCCN(C(=O)C(C)(C)C)C2)O1	-	-	.	-	-
Cc1ccc(SCc2c(C(=O)N/N=C/c3ccc4c(c3)OCO4)nnn2-c2nonc2N)cc1	-	-	-	-	-
COc1cccc(NC(=O)CSc2nnc(Cc3ccc(C)cc3)c(=O)n2N)c1	-	-	-	-	-
c1ccc2c(CNc3ccc(CNc4ncn[nH]4)cc3)cccc2c1	-	-	31.9	-	-
Cc1cc2cc(CNC(=S)NCc3ccccc3)ccc2n1C	-	-	22	-	-
CCCCCCCCN1C(=O)[C@@H](CC(=O)NCCCN2CCCC2=O)C[C@@]2(C(=O)OC)C1=C[C@H](C(C)C)O[C@@H]2C1CC1	-	-	.	-	-
CC(=O)Nc1ccc2nc3c(=O)n(C)c(=O)n(C)c3nc2c1	-	-	42.2	-	-
SMILES	KLK7 zymogen act	sPLA2-III inh	NRP1-CendR mod	ADAM17 inh	ADAM10 inh
COc1ccc(Cn2ccc3ccc(-c4ccc5ccn(Cc6ccccc6)c5c4)cc32)cc1	-	-	.	-	-
CC1=C/C(=C(\c2cc(C)c(O)c(Br)c2)c2ccccc2S(=O)(=O)O)C=C(Br)C1=O	-	-	46	-	-
Nc1[nH]c(C(=O)c2ccc(Cl)cc2)c(-c2ccc(Br)cc2)c1C(=O)NCc1ccc(Cl)cc1Cl	-	-	.	-	-
COC(=O)CN1C(=O)C(O)(CC(=O)c2ccccc2)c2ccccc21 (stereo unspecified)	-	-	-	-	-
CC(C)CN(CC(C)C)C(=O)c1cn(C(C)c2ccccc2)nn1 (stereo unspecified)	-	-	.	-	-
COc1cccc(NC(=O)CC2SC(=Nc3ccccc3)NC2=O)c1 (stereo unspecified)	-	-	-	-	-
CC1(C)CC(=O)C(Sc2ccccc2)=C(O)C1	-	-	-	-	-
CNC(=S)N1N=C(c2ccc(Br)cc2)CC1c1ccc(N(C)C)cc1 (stereo unspecified)	-	-	32.5	-	-
COc1ccc(Cn2c(=O)sc3ccccc32)cc1	-	-	31	-	-
COc1cccc(C(=O)NCCN2C(=O)C3C4C=CC(C4)C3C2=O)c1 (stereo unspecified)	-	-	.	-	-
Cc1ccc(-c2cc(C(=O)N3CCOCC3)c3ccccc3n2)o1	112	-	-	-	-
C=CCn1c(C2CC2)n[nH]c1=S	-	-	-	-	-
CCN(CC)c1nc(C)nc2c1nnn2Cc1ccccc1	-	-	.	-	-
C(=C\c1ccccc1)/CN1CCN(C(c2cccs2)c2nnnn2Cc2ccccc2)CC1 (stereo unspecified)	-	-	-	-	-
Cc1nc(S/C(=C/c2ccc(-c3ccc(Cl)cc3)o2)C(=O)O)n[nH]1	-	-	36.1	-	-
Cc1ccc(-c2cc(C(=O)NN=Cc3ccc(-c4ccccc4)cc3)[nH]n2)cc1C	-	-	.	-	-
CCOC(=O)[C@@H]1[C@H]2COc3ccc(Br)cc3[C@H]2N2C(=O)N(c3ccc(C(F)(F)F)cc3)C(=O)[C@]12C	-	-	-	-	24
Cc1cc(C(=O)Nc2ccc(Cl)c(Cl)c2)n(-c2ccccc2)n1	-	-	.	-	-
COC(=O)c1ccccc1S(=O)(=O)N1CCC(C(=O)OCc2ccc([N+](=O)[O-])cc2)CC1	-	-	25	-	-
CC(C)(C)OC(=O)NCCc1nnc(SCc2ccc(Cl)cc2Cl)o1	-	-	-	-	-
Cc1ccc(C2=CCN(C)C(=O)N2c2ccc(Br)cc2)cc1	-	-	.	-	-
CC(=O)Nc1ccc(C(=O)N2CCCCC2c2cc(C(=O)NC(C)C)no2)cc1 (stereo unspecified)	-	-	43.9	-	-
COc1ccc(C2=Nc3ccccc3NC(=O)C2N(CCc2cc(OC)cc(OC)c2)C(C)=O)cc1 (stereo unspecified)	-	-	-	-	-
COC(=O)[C@]12C[C@H](CC(=O)NCC34CC5CC(CC(C5)C3)C4)C(=O)N(Cc3ccccc3)C1=C[C@H](C(C)C)O[C@@H]2C1CC1	-	-	.	-	-
COc1ccc(CN2C(=O)N3Cc4ccc(C)cc4C3CS2(=O)=O)cc1 (stereo unspecified)	-	-	.	-	-
Cc1ccc(S(=O)(=O)NCC(=O)N2CCN(c3ccccn3)CC2)s1	-	-	.	-	-
Cc1cc(C)n(-c2ccc(C(=O)Nc3nnc(C4CC4)s3)cc2)n1	-	-	26	-	-
CC1(C(=O)NCC2CC2)Cc2c(-c3cccc(C(F)(F)F)c3)ccnc2O1 (stereo unspecified)	-	-	34.6	-	-
CCOC(=O)CSc1nc2ccc(NC(=O)CSc3nnnn3Cc3ccccc3)cc2s1	-	-	-	-	-
COc1cc(/C=N/NC(=S)NC2CC3C=CC2C3)cc(OC)c1OC (stereo unspecified)	-	-	-	-	-

Screens from PubChem BioAssay.
